Measured values taken from PubChem BioAssay.
Activity calls are given as the source filed them. Unless noted, no rule for the calls is given here.

Tests used:
[1] = resazurin metabolic signal in HepG2 cells – cell-based, resazurin fluorescence, 24 h, PK04 Diversity Set, profiling panel (AID 1172); details: HepG2 viability, higher = more signal; also: test concentration not given here
[2] = budding yeast growth changes without added modifier – OD600, strain BY4716, 24 h, basal condition, primary screen (AID 1173); details: S. cerevisiae BY4716 growth, OD600, 24 h; higher = more signal, called active from +8 up or from −8 down
[3] = viability profiling in MM1S myeloma cells – cell-based, resazurin fluorescence, basal, 24 h, PK04 Diversity Set, profiling panel (AID 1174); details: higher = more signal, called active from +8 up or from −8 down;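 also: MM1S multiple myeloma cell line; test concentration not given here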
[4] = target: Dihydroorotate dehydrogenase (quinone), mitochondrial (Plasmodium falciparum (isolate 3D7)) (UniProt Q08210); test: inhibition of P. falciparum DHODH – biochemical, C-terminal His tag, absorbance 600 nm, primary screen (AID 1175); details: PfDHODH enzyme, DCIP absorbance 600 nm; higher = more signal, called active from +8 up or from −8 down;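 also: recombinant parasite enzyme with a five histidine tag at its C terminus; test concentration not given here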
[5] = inhibition of PAO1 biofilm formation – strain PAO1, LB-PBS medium, absorbance 600 nm, primary screen (AID 1176); also: test concentration not given here; details: P. aeruginosa PAO1 growth/biofilm, A600, 12 h; higher = more signal
[6] = growth modulation of vineyard yeast isolate – strain RM11-1a, OD600, basal, 24 h, primary screen (AID 1177);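 also: cultures grown under basal conditions with no added stressor; test concentration not given here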; details: S. cerevisiae RM11-1a growth, OD600, 24 h; higher = more signal, called active from +8 up or from −8 down
[7] = growth of efflux-deficient E. coli DRC39 – strain DRC39, OD650, 24 h, E. coli filamentation inducers, primary screen (AID 1178);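 also: growth measured as culture turbidity by optical density at 650 nm; test concentration not given here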; details: E. coli DRC39 acrAB, higher = more signal, called active from +8 up or from −8 down
[8] = growth of efflux-deficient E. coli DRC39 – strain DRC39, OD650, 48 h, E. coli filamentation inducers, primary screen (AID 1179);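 also: screen aims at cell division blockers that make cells filament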; details: E. coli DRC39 delta-acrAB growth, higher = more signal, called active from +8 up or from −8 down
[9] = viability profiling in RPMI8226 myeloma cells – cell-based, resazurin fluorescence, basal, 24 h, PK04 Diversity Set, profiling panel (AID 1180); details: higher = more signal;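 also: RPMI8826 multiple myeloma cell line at 5000 cells per well; test concentration not given here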
[10] = target: E3 ubiquitin-protein ligase XIAP (Homo sapiens) (UniProt P98170); test: small molecules binding XIAP protein – biophysical, small-molecule microarray, fluorescence 635 nm, primary screen (AID 1181); details: higher = more signal;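 also: score merges 667 nm emission and signal to noise over triplicate slides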
E3 ubiquitin-protein ligase XIAP (Homo sapiens), sequence (P98170 whole entry, looked up): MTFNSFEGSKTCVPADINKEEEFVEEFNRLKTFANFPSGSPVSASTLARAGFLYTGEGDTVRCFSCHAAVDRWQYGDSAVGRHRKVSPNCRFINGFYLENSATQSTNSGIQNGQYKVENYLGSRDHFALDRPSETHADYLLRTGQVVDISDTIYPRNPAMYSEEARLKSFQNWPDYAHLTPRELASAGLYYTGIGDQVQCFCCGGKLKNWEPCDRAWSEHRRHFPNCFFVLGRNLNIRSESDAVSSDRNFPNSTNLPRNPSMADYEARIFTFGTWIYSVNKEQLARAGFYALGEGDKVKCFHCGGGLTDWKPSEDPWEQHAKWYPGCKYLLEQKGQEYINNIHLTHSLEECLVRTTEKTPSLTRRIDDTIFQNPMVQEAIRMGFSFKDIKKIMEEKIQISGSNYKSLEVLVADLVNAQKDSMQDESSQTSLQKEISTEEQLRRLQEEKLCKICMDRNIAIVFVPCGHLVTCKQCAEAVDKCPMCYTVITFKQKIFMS

Dihydroorotate dehydrogenase (quinone), mitochondrial (Plasmodium falciparum (isolate 3D7)), sequence (Q08210 whole entry, looked up): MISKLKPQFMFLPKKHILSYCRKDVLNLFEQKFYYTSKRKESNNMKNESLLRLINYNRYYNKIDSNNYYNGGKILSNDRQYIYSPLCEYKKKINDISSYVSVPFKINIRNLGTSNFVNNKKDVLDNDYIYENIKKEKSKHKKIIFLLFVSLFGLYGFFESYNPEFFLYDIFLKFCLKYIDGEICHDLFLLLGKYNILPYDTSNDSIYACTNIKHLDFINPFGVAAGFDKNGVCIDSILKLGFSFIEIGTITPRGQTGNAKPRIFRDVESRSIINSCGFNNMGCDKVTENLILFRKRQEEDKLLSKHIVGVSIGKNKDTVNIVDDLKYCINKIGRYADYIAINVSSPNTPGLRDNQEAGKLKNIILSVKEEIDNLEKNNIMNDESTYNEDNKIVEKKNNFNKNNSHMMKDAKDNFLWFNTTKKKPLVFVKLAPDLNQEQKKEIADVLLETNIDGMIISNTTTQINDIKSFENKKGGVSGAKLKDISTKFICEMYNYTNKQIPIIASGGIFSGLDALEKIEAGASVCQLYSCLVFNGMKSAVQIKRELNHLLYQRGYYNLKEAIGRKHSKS

SMILES	z-score [1]	z-score [2]	z-score [3]	composite z-score [4]	z-score [5]	z-score [6]	z-score [7]	z-score [8]	z-score [9]	composite z-score [10]
COc1ccc(COC(=O)NN=C2C[C@@H](O)[C@@H](O)[C@@H]3[C@@H]4C(=O)N(Cc5ccccc5)C(=O)[C@@H]4CC[C@H]23)cc1	1.35	0.3 (inactive)	1.28 (inactive)	-0.307 (inactive)	0.07 (inactive)	-0.629 (inactive)	0.426 (inactive)	-0.463 (inactive)	0.635	0.152
Cc1ccc(S(=O)(=O)n2c3ccccc3c3nnc(C(=O)c4ccccc4)nc32)cc1	-0.148	-0.586 (inactive)	-0.508 (inactive)	-1.1 (inactive)	0.523 (inactive)	0.151 (inactive)	1.04 (inactive)	0.0979 (inactive)	-0.222	-0.256
O=C1[C@H]2[C@H]3[C@H](O)[C@H](O)CC(=NOC[C@@H](O)COCc4ccco4)[C@H]3CC[C@H]2C(=O)N1Cc1ccccc1	1.57	-1.34 (inactive)	0.737 (inactive)	-0.336 (inactive)	0.377 (inactive)	-1.36 (inactive)	-0.194 (inactive)	-0.22 (inactive)	1.1	-0.0749
O=C1[C@H]2[C@H]3[C@H](O)[C@H](O)CC(=NOC[C@@H](O)COCc4ccco4)[C@H]3CC[C@H]2C(=O)N1C[C@@H]1CCCO1	0.639	0.0107 (inactive)	-0.324 (inactive)	-0.199 (inactive)	0.07 (inactive)	-0.0915 (inactive)	-0.481 (inactive)	-0.467 (inactive)	0.15	-0.217
COc1ccc(O[C@H]2C=C[C@@H](c3ccccc3)O[C@@H]2CON=C(C)C)cc1	0.163	-0.964 (inactive)	-0.253 (inactive)	0.271 (inactive)	0.936 (inactive)	0.267 (inactive)	0.366 (inactive)	-1.8 (inactive)	0.224	0.511
CCOC(=O)NN=C1C[C@@H](O)[C@@H](O)[C@@H]2[C@@H]3C(=O)N([C@@H](C)c4ccccc4)C(=O)[C@@H]3CC[C@H]12	0.384	0.448 (inactive)	-0.495 (inactive)	-0.309 (inactive)	0.0942 (inactive)	-0.362 (inactive)	-0.212 (inactive)	-0.102 (inactive)	0.331	-0.0076
C=CC1=C[C@H](O)[C@@H]2O[C@@H]2C12OCCCO2	0.257	0.301 (inactive)	-0.458 (inactive)	0.695 (inactive)	0.262 (inactive)	-0.838 (inactive)	0.451 (inactive)	0.489 (inactive)	-0.38	-0.03
CC(CCN1CCc2nc(-c3ccccc3)c(-c3ccccc3)cc2C1)=NOC[C@@H](O)[C@H]1O[C@@H]2OC(C)(C)O[C@@H]2[C@H]1O	-0.31	-3.84 (inactive)	-1.06 (inactive)	-0.897 (inactive)	0.359 (inactive)	-0.187 (inactive)	1.39 (inactive)	0.431 (inactive)	-0.776	0.145
CCN1C(=O)[C@H]2[C@H]3[C@H](O)[C@H](O)CC(=O)[C@H]3CC[C@H]2C1=O	-0.195	-0.286 (inactive)	-0.242 (inactive)	-0.794 (inactive)	-0.543 (inactive)	-0.896 (inactive)	-0.519 (inactive)	-0.177 (inactive)	-0.0216	-0.0476
C[C@@H]1NC(=O)[C@@H](C)COC(=O)[C@H](C)NC(=O)[C@@H](C)COC1=O	0.0907	-2.62 (inactive)	-0.325 (inactive)	-3.05 (inactive)	0.365 (inactive)	-1.09 (inactive)	-0.0144 (inactive)	-1.87 (inactive)	0.18	0.0714
COC(=O)[C@@H]1CC[C@H](C)[C@@H](c2ccc(C)cc2)N1C(=O)c1ccc(C=NO[C@H](C)c2cn([C@@H]3COC[C@H]3O)nn2)cc1	-0.324	-0.225 (inactive)	-0.943 (inactive)	0.0465 (inactive)	0.289 (inactive)	1.17 (inactive)	0.879 (inactive)	0.246 (inactive)	-0.798	0.199
CCOC(=O)NN=C1C[C@@H](O)[C@@H](O)[C@@H]2[C@@H]3C(=O)N([C@@H](C)c4ccccc4)C(=O)[C@@H]3CC[C@@H]12	0.13	-0.608 (inactive)	-0.371 (inactive)	-0.0776 (inactive)	-0.72 (inactive)	-0.645 (inactive)	-0.654 (inactive)	-0.23 (inactive)	-0.436	-0.202
O=C1CCCC(C2=CCCCC2=O)C1 (stereo not given)	-0.575	0.0749 (inactive)	-1.83 (inactive)	0.153 (inactive)	0.663 (inactive)	0.541 (inactive)	0.998 (inactive)	0.524 (inactive)	-1.01	0.197
CO[C@H]1COC(=O)[C@@H](Cc2ccccc2)NC(=O)[C@@H](C)COC(=O)CCC[C@@H]1C	0.464	-0.916 (inactive)	1.18 (inactive)	-1.7 (inactive)	-1.24 (inactive)	-0.726 (inactive)	0.285 (inactive)	1.39 (inactive)	0.759	-0.0918
COc1cccc([C@H]2Oc3ccc(OC)cc3C(=NO[C@@H](C)c3cn([C@H](CO)Cc4ccccc4)nn3)[C@@H]2O)c1	-1.02	-0.0439 (inactive)	-0.162 (inactive)	0.757 (inactive)	-0.102 (inactive)	-0.0779 (inactive)	-0.712 (inactive)	-2.86 (inactive)	0.22	-0.0367
COC(=O)C=CCCc1coc(C=CCNC(=O)OC)n1	-0.658	-1.07 (inactive)	0.0455 (inactive)	0.979 (inactive)	-0.27 (inactive)	0.237 (inactive)	-1 (inactive)	-0.542 (inactive)	-0.102	0.249
CCOC(=O)[C@H](CC(C)C)NC(=O)CCC1CC(OC(=O)NCc2ccc3c(c2)OCO3)CC2(CCCC(COC(=O)NCCCN3CCCC3=O)O2)O1 (stereo not given in full)	0.217	-1.17 (inactive)	0.595 (inactive)	-1.42 (inactive)	0.38 (inactive)	0.564 (inactive)	0.877 (inactive)	0.0512 (inactive)	1.24	-0.145
O=c1n(-c2ccccc2)c(=O)n2n1CC[C@@H]1C(=NOCc3ccccc3)[C@H]3O[C@H]3[C@@H](O)[C@@H]12	-1.28	-0.274 (inactive)	-0.503 (inactive)	-3.02 (inactive)	-0.0485 (inactive)	-0.249 (inactive)	-0.792 (inactive)	-0.604 (inactive)	-1.12	-0.0026
O=C(NN=C1C[C@@H](O)[C@@H](O)[C@@H]2[C@@H]3C(=O)N(C[C@@H]4CCCO4)C(=O)[C@@H]3CC[C@@H]12)OCc1ccccc1	0.0986	-0.485 (inactive)	0.169 (inactive)	-2.17 (inactive)	0.328 (inactive)	-1.49 (inactive)	-0.0573 (inactive)	0.118 (inactive)	-0.111	0.0623
CCOC(=O)NN=C1C[C@@H](O)[C@@H](O)[C@@H]2[C@@H]3C(=O)N(Cc4ccccc4)C(=O)[C@@H]3CC[C@H]12	1.16	-0.892 (inactive)	1.41 (inactive)	-0.451 (inactive)	0.483 (inactive)	-1.1 (inactive)	-0.077 (inactive)	0.495 (inactive)	1.89	-0.27
O=C(NN=C1C[C@@H](O)[C@@H](O)[C@@H]2[C@@H]3C(=O)N(C[C@@H]4CCCO4)C(=O)[C@@H]3CC[C@H]12)OCc1ccccc1	-0.136	0.267 (inactive)	-0.239 (inactive)	-0.02 (inactive)	-0.531 (inactive)	-0.0555 (inactive)	0.593 (inactive)	0.191 (inactive)	0.664	0.0451
CC(C)(C)N1C(=O)[C@H]2[C@H]3[C@H](O)C=CC(=O)[C@@H]3CC[C@H]2C1=O	0.136	1.48 (inactive)	0.469 (inactive)	0.237 (inactive)	-0.118 (inactive)	0.846 (inactive)	-0.278 (inactive)	-0.231 (inactive)	0.467	-0.102
COC(=O)CC=C[C@@H](C)[C@@H](C=NO[C@@H]1O[C@H](COC(C)=O)[C@@H](OC(C)=O)[C@H](OC(C)=O)[C@H]1OC(C)=O)OC	0.992	-0.298 (inactive)	-0.205 (inactive)	0.159 (inactive)	0.0738 (inactive)	-0.0389 (inactive)	-1.03 (inactive)	-0.932 (inactive)	0.672	0.127
CCOC(=O)[C@H](Cc1ccccc1)NC(=O)CCC1CC(OC(=O)NCc2cccc3ccccc23)CC2(CCCC(COC(=O)NCc3cccc(C(F)(F)F)c3)O2)O1 (stereo not given in full)	-0.256	-0.168 (inactive)	0.415 (inactive)	-0.873 (inactive)	0.675 (inactive)	0.473 (inactive)	0.213 (inactive)	-0.215 (inactive)	-0.573	0.158
